# Experimental data published in PubChem BioAssay AID624297 (National Center for Advancing Translational Sciences (NCATS), 2012).
# About 6,200 (1.8%) of roughly 340,000 compounds were called active. A call without a number means that no potency is given here. Not shown: some 10% with an inconclusive outcome. Calls follow the shape of the dose curve; as a rule, active = well fitted activation curve with a large enough effect; inconclusive = small, poorly fitted or top-dose-only effect; inactive = no such curve, though single readings can be large or run the other way. Many of the other results were omitted from the sample, so actives are more common in it than they were.
# Assay: A quantitative high throughput screen for small molecules that induce DNA re-replication in SW480 colon adenocarcinoma cells. Also: nearly all actives have a fitted effect of over 55% in size.
# Conditions: Hoechst DNA content imaging, 48 h; series mostly up to 46.1 µM
# Description: H Molecular Libraries Probe Production Network [MLPCN] NIH Chemical Genomics Center [NCGC] MLPCN Grant: Fast Track K99 CA136555 Assay Provider: Melvin DePamphilis, NICHD, NIH Assay Overview Eukaryotic cells normally restrict genome duplication to once per cell division. When this process is aberrant, DNA re-replication occurs when cells reinitiate DNA replication before the first round of replication is complete. DNA re-replication induces the DNA damage response, arrests cell proliferation, and triggers apoptosis. The cell cycle components cyclin A, Cdt-1, Cdc6 and geminin are critical regulators of this process and their misregulation results in DNA re-replication in normal and cancer cells. To identify compounds that induce re-replication in normal cells, an image-based assay was used to measure DNA content of nuclei, as detected by the fluorescent DNA binding dye, Hoechst. Cell nuclei were imaged by a fluorescence scanning plate imager and compounds that induce DNA re-replication were identified by the increase of nuclei with elevated fluorescence intensity
# For screening, 250 cells in 5 uL/well were dispensed into black clear 1536-well plates (Aurora) using a solenoid-based dispenser. Following transfer of 23 nL compound or DMSO vehicle by a pin tool, the plates were incubated 48 hr at 37 C and 5% CO2. After addition of 1 uL/well Hoescht stain, the plates were incubated 40 min at 37 C, 5% CO2 and total intensity of fluorescent objects (nuclei) were enumerated by an Acumen Explorer Ex3 (TTP LabTech) fluorescence scanning plate imager (405 nm excitation, 500-530 nm emission). Keywords: NIH Roadmap, MLPCN, MLI, MLSMR, qHTS, NCGC, DNA replication, cancer
# Potency is read from the fitted curve at half-maximal effect.
row,Compound,Potency
1,CC(CC(C#N)(c1ccccc1)c1ccccc1)N1CCCCC1 (stereo not given),inactive
2,CC1([N+](=O)[O-])COP(=O)(Nc2ccc(F)cc2)OC1 (stereo not given),inactive
3,CN1CCCC(=C(c2cccs2)c2cccs2)C1,inactive
4,O=C1NC(=O)C(CCOc2ccccc2)(CCc2ccccc2)C(=O)N1,inactive
5,Cc1cc2ccccn2c1C(C[N+](=O)[O-])c1c(F)cccc1Cl (stereo not given),7.31 µM (active)
6,CCN1C(=O)NC(=O)C2(CCCC2)C1=O,inactive
7,C=C(C)C1(CCCC)C(=O)NC(=S)NC1=O,inactive
8,CCNC[C@H](O)c1cccc(O)c1,inactive
9,COc1ccc2c(c1)NP(=S)(c1ccccc1)N2 (stereo not given),inactive
10,Nc1ccc(Cc2ccc(N)c(Cl)c2)cc1Cl,inactive
11,CCOC(=O)C1(c2ccccc2)CCN(CC(O)c2ccc(NC(C)=O)cc2)CC1 (stereo not given),inactive
12,O=C1NC(=O)C(Cc2ccccc2)C(=O)N1,inactive
13,CCC(C)n1c(O)c(/C=N/Nc2nc3c(c(=O)n(C)c(=O)n3C)n2C)c(=O)[nH]c1=S (stereo not given),23.1 µM (active)
14,COc1ccc2c3c1O[C@H]1C[C@@H](O)C=C[C@@]31CCN(C)C2,inactive
15,CC1CC=CCC12C(=O)NC(=S)NC2=O (stereo not given),inactive
16,O=C(CSc1ccccc1)Nc1ccc(C(=O)Nc2cccc(O)c2)cc1,inactive
17,Cc1cc(-c2ccc(N)c(C)c2)ccc1N,inactive
18,CC=C(C)C(=O)OC1CCN2CC=C(COC(=O)C(O)(C(C)OC)C(C)(C)O)C12 (stereo not given),inactive
19,C=CCN1CCC23c4c5ccc(O)c4O[C@H]2C(=O)CC[C@@]3(O)C1C5 (stereo not given in full),inactive
20,Cc1cc(C)c2c(c1)NP(=S)(c1ccccc1)N2 (stereo not given),inactive
21,CCC1(c2ccccc2)C(=O)NC(=O)N(C)C1=O (stereo not given),inactive
22,CC1CNCCN1c1ccc(Cl)cc1 (stereo not given),inactive
23,Cc1cccc([C@H](C)c2cnc[nH]2)c1C,inactive
24,O=c1c2ccccc2nc(-c2ccco2)n1-c1ccc(Br)cn1,inactive
25,CC[C@H]1CN2CCc3cc(OC)c(OC)cc3[C@@H]2C[C@@H]1C[C@H]1NCCc2cc(OC)c(OC)cc21,0.291 µM (active)

row,Compound,Potency
1,COc1cc(-n2c(=S)[nH]c3ccc(C)cc3c2=O)c(Cl)cc1Cl,18.4 µM (active)
2,c1ccc2sc(SNC3CCCCC3)nc2c1,inactive
3,O=c1c2ccccc2nc(-c2ccccc2)n1-c1ccccn1,inactive
4,O=C(Cc1ccccc1[N+](=O)[O-])N1CCN(Cc2ccc3c(c2)OCO3)CC1,16.4 µM (active)
5,CNC(C)[C@@H](O)c1ccccc1 (stereo not given in full),inactive
6,CCOc1ccc(S(=O)(=O)NCc2ccc3c(c2)OCO3)cc1C,inactive
7,COc1ccc(C2CC(c3cccs3)=NN2c2nc(C)c(C(C)=O)s2)cc1OC (stereo not given),14.6 µM (active)
8,CCC1(CC(C)c2ccccc2)C(=O)NC(=O)NC1=O (stereo not given),inactive
9,CCOC(=O)CC(SP1(=S)OCC2(CCCCO2)C(C2CCCCO2)O1)C(=O)OCC (stereo not given),inactive
10,C[C@]12CCCCC1=CC(=O)C1C2CC[C@@]2(C)C1C[C@@H](F)[C@@H]2O (stereo not given in full),inactive
11,CC(=O)OC1C2(CC3N4C(=O)C5(CO)SSC4(CC31O)C(=O)N5C)OC(C)C(C)(C)C2=O (stereo not given),0.461 µM (active)
12,O=C(NCc1cccs1)c1ccc(Br)o1,inactive
13,Cc1cc(=O)oc2c(C)c(OCC(=O)N3CCN(Cc4ccc5c(c4)OCO5)CC3)ccc12,inactive
14,O=C(N/N=C/c1ccc([N+](=O)[O-])o1)c1cc([N+](=O)[O-])cc([N+](=O)[O-])c1O,inactive
15,CCOP(=O)(OCC)C(Nc1cccc(C)c1)c1ccc(F)cc1 (stereo not given),inactive
16,Fc1ccc(N2CCN(Cc3ccc4c(c3)OCO4)CC2)cc1,inactive
17,C[C@]12CCC3C(CC[C@H]4[C@H](O)[C@H](O)CC[C@]34C)C1CCC2=O (stereo not given in full),inactive
18,CC1=CC(=Cc2sc3ccccc3[n+]2C)C=C(C)O1,5.8 µM (active)
19,O=c1c2ccccc2nc(/C=C/c2ccco2)n1-c1ccccc1O,20.6 µM (active)
20,CC[N+]1(CCOC(=O)C(O)(c2ccccc2)c2ccccc2)CCCCC1,inactive
21,CCC1(C)CC(CCNCc2ccc(N(C)C)cc2)(c2ccc(F)cc2)CCO1 (stereo not given),18.4 µM (active)
22,CC(C)(C)CC(=O)Nc1nnc(SCC(=O)NCc2cccs2)s1,inactive
23,CCC(=O)OC(Cc1ccccc1)(c1ccccc1)C(C)CN(C)C (stereo not given),inactive
24,Cc1ncsc1CCCl,inactive
25,CC1CCCN1CCC(C(N)=O)(c1ccccc1)c1ccccc1 (stereo not given),inactive
